Bioassay records as filed in PubChem BioAssay.
WRN helicase inh – WRN helicase (human) inhibition | Q14191 | WRN helicase unwinding, fluorescent forked duplex, kinetic | Potency, µM (highest dose often 114 µM), usual class: inhibitors | 360,000 tested, 0.46% active; further: nearly all actives have a fitted effect of over 55% in size
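Primary qHTS, 1536-well format. 20 nM WRN + compound, 15 min RT; start with 100 nM forked fluorophore/quencher duplex, 2 mM ATP (final); kinetic read ex 525/em 598 nm.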
POLH inh – inhibitors of human DNA polymerase eta; recombinant Pol eta, fluorescent DNA replication assay; Potency, µM (top dose mostly 114 µM), hits mostly inhibitors; 390,000 tested, 1.2% active; AID 588591
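Pol eta at 10 nM preincubated with compounds 15 min at room temperature; reaction started with fluorescent substrate (50 nM final) and read kinetically at 0 and 10 min.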
Pol kappa inh – inhibitors of human DNA polymerase kappa; Q9UBT6; 400,000 tested, 0.53% active; Potency, µM (titrated, usually from 107 µM), hits mostly inhibitors; purified Pol kappa, fluorescent DNA synthesis assay, 10 min
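Activity was followed as the change in fluorescence between reads at 0 and 10 min after starting the reaction with 50 nM substrate. Beforehand, 10 nM polymerase had been preincubated with compound for 15 min at room temperature.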
FEN1 inh – human FEN1 inhibition. Recombinant FEN1 flap cleavage, fluorescence, 15 min. Potency, µM (titrated, usually from 114 µM), hits mostly inhibitors. 390,000 tested, 0.35% active. AID 588795; further: nearly all actives have a fitted effect of over 65% in size
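Read-out was taken twice, immediately and after 15 min, following addition of 50 nM substrate to 10 nM FEN1 that had sat with test compound for 15 min at room temperature. Curves came from a four-parameter Hill model.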
Pol iota inh – blocks human DNA polymerase iota activity; Q9UNA4; Potency, µM (highest dose often 115 µM), most hits filed as inhibitors; 390,000 tested, 1% active; AID 588590; Pol iota fluorescent replication assay, 10 min
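Fluorescent replication assay read twice, at 0 min and 10 min after adding 50 nM (final) substrate. Enzyme (10 nM) and compounds were first incubated 15 min at room temperature; enzyme-free buffer wells were negative controls.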
POLB inh – DNA polymerase beta (human) inhibition | P06746 | Pol beta primer extension/strand displacement, fluorescence kinetic | Potency, µM (titrated, usually from 114 µM), actives largely listed as inhibitors | 340,000 tested, 1.3% active | AID 485314
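Reaction started by 50 nM substrate onto compound-treated Pol beta (10 nM, 15 min preincubation, room temperature); plates read at 0 min and 10 min. Normalized concentration-effect data fitted by four-parameter Hill equation.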
Of the large screens only hits and unclear results are named; the others gave an inactive call; ! = not confirmed by another sample. Hits are enriched below; roughly 2.4% of the tested compounds scored in any of these assays. The call rests on the fitted dose curve; in most records, active means well fitted curve in the direction sought with a large enough effect; inconclusive means small, poorly fitted or top-dose-only effect, or another doubt; inactive means no such curve, though single readings can be large; an effect the other way counts as inactive or inconclusive.

CC(=O)Oc1cc2cccc(OC(C)=O)c(=O)c2c(OC(C)=O)c1OC(C)=O	WRN helicase inh 8.91µM, POLH inh 10µM, Pol kappa inh 1µM, FEN1 inh 1.12µM, Pol iota inh 1µM, POLB inh 0.178µM
CCc1ccc(-c2ccc(SCC(=O)Nc3nnc(C)s3)nn2)cc1	WRN helicase inh inconclusive, POLB inh 40µM
Cc1c2cc[n+](CCN3CCCCC3)cc2c(C)c2c1[nH]c1ccc(O)cc12	WRN helicase inh 28µM, POLH inh 2.8µM, Pol kappa inh 35µM, FEN1 inh 13µM, Pol iota inh 25µM (no result: POLB inh)
COc1cc(/C=C2/SC(=Nc3ccc(O)cc3)NC2=O)cc(OC)c1O	Pol iota inh inconclusive
COc1ccc(OCC(=O)NCC(c2ccc(OC)cc2)N2CCCCC2)cc1 (configuration not stated)	POLB inh 89µM!
O=S(=O)(Nc1ccc(Cl)cc1NS(=O)(=O)c1ccccc1)c1ccccc1	Pol iota inh inconclusive (no result: POLB inh)
CC1(C)C(=O)Nc2ccccc2N1C(=O)COC(=O)C12CC3CC(CC(O)(C3)C1)C2	POLH inh 14µM, Pol kappa inh inconclusive, Pol iota inh 50µM, POLB inh 20µM
O=C(Cc1ccc(F)cc1)NCc1ccc2c(c1)CCN2C(=O)c1ccc(F)cc1	none (no result: WRN helicase inh)
Cc1ccc(OCC(=O)Nc2ccc3c(c2)C(=O)NC3=O)cc1	POLB inh 32µM
O=C(COC(=O)c1cccc2ccccc12)Nc1ncc(C(F)(F)F)cc1Cl	none
CNC(=O)COC(=O)c1c2c(nc3ccccc13)CCC2	POLH inh 25µM, Pol kappa inh inconclusive, FEN1 inh inconclusive, Pol iota inh 8.9µM, POLB inh 20µM
Cc1ccc(NC(=O)NNC(=O)COc2ccc3ccccc3c2)cc1	Pol iota inh inconclusive, POLB inh 79µM
Cc1cc(N(C)C)cc(C)c1/C=C/c1cc[n+](C)c2ccccc12	FEN1 inh inconclusive (no result: WRN helicase inh, POLH inh, POLB inh)
N#Cc1c2c(c(-c3ccco3)[nH]c1=O)CCCC2	WRN helicase inh inconclusive, Pol kappa inh inconclusive, Pol iota inh 28µM
Cc1ccc([N+](=O)[O-])cc1S(=O)(=O)Nc1ccc(C(=O)NCC2CCCO2)cc1 (configuration not stated)	POLH inh 79.4µM, Pol iota inh inconclusive (no result: POLB inh)
NC(=O)c1cc([N+](=O)[O-])ccc1NCCc1ccccc1	none
COc1ccc(C2C3C=CCCC3(C)C(=O)N2Cc2ccccc2)cc1Cl (configuration not stated)	none (no result: WRN helicase inh, POLH inh, POLB inh)
CC(=O)Oc1cc(O)c2c(=O)c(OC(C)=O)c(-c3ccc(OC(C)=O)c(OC(C)=O)c3)oc2c1	WRN helicase inh inconclusive, POLH inh 2.8µM, Pol kappa inh 7.1µM, FEN1 inh 2.8µM, Pol iota inh 8.9µM (no result: POLB inh)
Cc1cccc(OCC(=O)Nc2sc3c(c2C#N)CCC3)c1	none
Cc1[nH][nH]c(=O)c1C(c1ccc(-c2ccc(F)cc2)o1)c1c(C)[nH][nH]c1=O	Pol iota inh 7.1µM, POLB inh inconclusive
COc1ccc(C=C2SC(=S)N(CCCN3CCOCC3)C2=O)c(OC)c1	none (no result: Pol kappa inh, FEN1 inh, Pol iota inh, POLB inh)
Cc1c(CCC(=O)O)c(=O)oc2cc3occ(-c4ccc(F)cc4)c3cc12	WRN helicase inh inconclusive, FEN1 inh inconclusive, Pol iota inh inconclusive, POLB inh inconclusive
Cc1ccc(OCC(=O)Nc2cc(NC(=O)COc3ccc(C)c(C)c3)cc(C(=O)O)c2)cc1C	POLH inh inconclusive, FEN1 inh inconclusive, POLB inh 50µM
CCOc1ccc(Cl)cc1C(c1c(C)[nH][nH]c1=O)c1c(C)[nH][nH]c1=O	Pol iota inh inconclusive
Cc1c(CCC(=O)O)c(=O)oc2cc3occ(-c4ccc(Cl)cc4)c3cc12	POLH inh 22µM, FEN1 inh inconclusive, Pol iota inh inconclusive, POLB inh inconclusive
NC1=C(c2ccc([N+](=O)[O-])cc2)C(=O)CO1	none
COc1ccc(OC)c(N=Nc2c(O)c3ccccc3[nH]c2=O)c1	POLH inh 40µM, FEN1 inh inconclusive, Pol iota inh inconclusive (no result: POLB inh)
Cc1sc2ccccc2[n+]1CCCCBr	Pol iota inh inconclusive (no result: WRN helicase inh, POLH inh, POLB inh)
O=C(NCCCCN1CCOCC1)c1cc2ccccc2o1	none (no result: WRN helicase inh, POLH inh, FEN1 inh, Pol iota inh, POLB inh)
CN(C)c1cccc(C(=O)NNC(=O)NC2CCCCC2)c1	none
Cc1ccn2c(=O)nc(SCC(=O)N3CCN(c4ccccc4)CC3)nc2c1	POLH inh 20µM, Pol iota inh 50µM (no result: POLB inh)
CCc1ccc(-n2c(=O)c3ccccc3n(CC(=O)NCCc3ccc(OC)c(OC)c3)c2=O)cc1	none (no result: WRN helicase inh)
O=C(Nc1ccccc1C(=O)O)/C(=C/c1ccc([N+](=O)[O-])cc1)NC(=O)c1ccc(Br)o1	POLH inh 40µM, POLB inh 28µM
CN(C)S(=O)(=O)c1ccc(C(=O)OCC(=O)c2csc(N3CCCCC3)n2)cc1	POLH inh 79µM, Pol iota inh inconclusive (no result: POLB inh)
COc1ccccc1-c1nc2c(c(SCC(=O)Nc3ccccc3F)n1)Cc1c(CO)cnc(C)c1O2	POLB inh 79µM (no result: WRN helicase inh)
